Test results as given in PubChem BioAssay (NCATS).
Results filed as inconclusive are left out. Unless noted, the call rests on the fitted dose curve; in most records, active means well fitted curve in either direction with a large enough effect (not every such curve was filed as active); inconclusive means small, poorly fitted or top-dose-only effect, or another doubt; inactive means flat fitted curve, though single readings scatter.

Experiments:
[1] = AP1 Signaling Pathway (AID 357); details: ME-180 AP-1-bla reporter, EGF-induced, beta-lactamase ratio, 5 h; at 17.2 µM (top of the series) unless noted;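 further: ME-180 reporter cells stimulated with EGF at its EC50 level; on the % scale 0 is the no-effect control and ±100 the full control effect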
Procedure, shortened: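 Titration-series screen for positive or negative modulators of EC50 EGF-induced signaling in ME-180 cells carrying an AP-1-driven beta-lactamase reporter. After 5 hours at 37 degrees Celsius, CCF4 460nm/530nm emission ratio gave %Activity; AC50 values derived.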

[2] = NFAT Signaling Pathway (AID 444); details: Jurkat NFAT-bla M1, carbachol, beta-lactamase ratio, 5 h; at 17.2 µM (top of the series) unless noted;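 further: carbachol stimulus at about its EC50 of 1 µM final; on the % scale 0 is the no-effect control and ±100 the full control effect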
Procedure, shortened: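 Jurkat cells with NFAT-driven β-lactamase reporter and co-expressed M1 receptor, stimulated with carbachol (final 1 uM, ~EC50), compound titration, 5 h at 37 °C. CCF4 loaded 1 h at RT; 460/530 nm ratio gave %activity and AC50.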

[3] = Stat Signaling Pathway (AID 446); details: ME-180 (cervical carcinoma) SIE beta-lactamase reporter, IL-6 stimulated, 5 h; at 17.2 µM (top of the series) unless noted;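 further: ME-180 cervical cancer cells given 40 pM IL-6 alongside compound; SIE-controlled beta-lactamase reporter measured as 460/530 nm FRET emission ratio; on the % scale 0 is the no-effect control and ±100 the full control effect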
Procedure, shortened: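 FRET read-out (405 nm excitation, 460/530 nm emission) of a beta-lactamase reporter under a STAT-inducible element in ME-180 cervical carcinoma cells. Cells with compound receive 40 pM IL-6 for 5 h. Values are normalised to AC90 stimulation and AC90 JAK-inhibitor controls.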

[4] = target: Glucocorticoid receptor (Homo sapiens) (UniProt P04150); assay: GR-GFP Redistribution (AID 450;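 active means compounds whose dose series gives a full or clear partial fitted curve of increased nuclear translocation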; further: potency means the concentration at half of the fitted maximal effect)
Chain of Glucocorticoid receptor (Homo sapiens) (P04150 whole entry, looked up): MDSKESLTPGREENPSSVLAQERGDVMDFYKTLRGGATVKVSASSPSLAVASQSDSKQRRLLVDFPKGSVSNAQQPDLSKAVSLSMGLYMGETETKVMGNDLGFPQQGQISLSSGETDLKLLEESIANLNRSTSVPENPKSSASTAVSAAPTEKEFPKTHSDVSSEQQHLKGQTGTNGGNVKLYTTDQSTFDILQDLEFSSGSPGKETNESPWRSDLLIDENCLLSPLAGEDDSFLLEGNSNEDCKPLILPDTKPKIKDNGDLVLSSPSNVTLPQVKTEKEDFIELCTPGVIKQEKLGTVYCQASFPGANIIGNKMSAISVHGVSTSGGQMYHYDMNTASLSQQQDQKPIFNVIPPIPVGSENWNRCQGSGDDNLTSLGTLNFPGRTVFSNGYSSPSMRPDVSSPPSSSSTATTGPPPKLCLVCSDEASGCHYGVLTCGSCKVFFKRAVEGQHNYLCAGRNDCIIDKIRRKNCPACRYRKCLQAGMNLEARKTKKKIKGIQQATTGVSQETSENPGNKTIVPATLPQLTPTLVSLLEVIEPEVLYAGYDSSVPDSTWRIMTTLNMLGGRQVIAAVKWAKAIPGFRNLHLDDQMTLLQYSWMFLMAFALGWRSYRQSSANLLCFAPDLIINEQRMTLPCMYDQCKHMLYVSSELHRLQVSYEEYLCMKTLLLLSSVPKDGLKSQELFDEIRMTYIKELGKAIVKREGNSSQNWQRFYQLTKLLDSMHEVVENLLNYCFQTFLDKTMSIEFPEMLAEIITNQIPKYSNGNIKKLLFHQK

COc1ccc(/C(O)=C2/C(=O)C(=O)N(CCN3CCOCC3)C2c2ccccn2)cc1OC (stereo not given)
inactive: activity change, negative = inhibition [1] 3.25% | activity change, negative = inhibition [2] -11% | activity, negative = inhibition [3] -5.39% | Potency [4] > 20.6 µM

CCOP(=O)(c1ccccc1)C1(C#N)CCCC1 (stereo not given)
inactive: activity change, negative = inhibition [1] 8.95% | activity change, negative = inhibition [2] 7.44% | activity, negative = inhibition [3] 7.92% | Potency [4] > 20.6 µM

CCOc1ccc(-c2nc(C#N)c(N3CCN(CC)CC3)o2)cc1
inactive: activity change, negative = inhibition [1] -12.4% | activity change, negative = inhibition [2] 21% | activity, negative = inhibition [3] 19.7% | Potency [4] > 20.6 µM

CCCCn1c(=O)n(C)c(=O)c2c3c(sc21)COC(C)(C)C3
inactive: activity change, negative = inhibition [1] -4.87% | activity change, negative = inhibition [2] 5.64% | activity, negative = inhibition [3] -7.31% | Potency [4] > 20.6 µM

CC(=O)Nc1cc2c(cc1Br)OCCO2
inactive: activity change, negative = inhibition [1] 0.764% | activity change, negative = inhibition [2] -0.709% | activity, negative = inhibition [3] -0.829% | Potency [4] > 20.6 µM

Cc1ccccc1COc1ccc(/C(O)=C2/C(=O)C(=O)N(CCCn3ccnc3)C2c2ccco2)cc1 (stereo not given)
inactive: activity change, negative = inhibition [1] -11.1% | activity change, negative = inhibition [2] 10.8% | activity, negative = inhibition [3] 3.48% | Potency [4] > 20.6 µM

Cn1c(/C(C#N)=C/Nc2ccccn2)nc2ccccc21
inactive: activity change, negative = inhibition [1] -8.79% | activity change, negative = inhibition [2] -5.83% | activity, negative = inhibition [3] 8.51% | Potency [4] > 20.6 µM

O=S(=O)(N[C@@H]1C[C@H]2CC[C@@H]1C2)c1cccs1
inactive: activity change, negative = inhibition [1] -5.92% | activity change, negative = inhibition [2] -11.3% | activity, negative = inhibition [3] -0.621% | Potency [4] > 20.6 µM

CC1(C)CC(=O)C(C=N)=C(O)C1
inactive: activity change, negative = inhibition [1] -5.44% | activity change, negative = inhibition [2] 1.7% | activity, negative = inhibition [3] 2.78% | Potency [4] > 20.6 µM

CCN(CC)CCN1C(=O)C(=O)/C(=C(/O)c2c(C)[nH]c(C(=O)OC)c2C)C1c1ccco1 (stereo not given)
inactive: activity change, negative = inhibition [1] 6.74% | activity change, negative = inhibition [2] -2.14% | activity, negative = inhibition [3] -0.9% | Potency [4] > 20.6 µM

Cc1cc(C)n(Cc2ccc(C(=O)NCCC3=CCCCC3)o2)n1
inactive: activity change, negative = inhibition [1] -15.1% | activity change, negative = inhibition [2] -1.94% | activity, negative = inhibition [3] 1.51% | Potency [4] > 20.6 µM

N#Cc1c(NCCN)nc(NCc2ccccc2)c2c1CCN(Cc1ccccc1)C2
inactive: activity change, negative = inhibition [1] 0.0828% | activity change, negative = inhibition [2] 21.6% | activity, negative = inhibition [3] -5.14% | Potency [4] > 20.6 µM

O=C(O)C1CSC(CCc2ccccc2)N1 (stereo not given)
inactive: activity change, negative = inhibition [1] 19.9% | activity change, negative = inhibition [2] -1.74% | activity, negative = inhibition [3] 27% | Potency [4] > 20.6 µM

CCN(CC)C(=O)C1CCN(c2ncnc3c2cnn3-c2ccc(C)cc2C)CC1
inactive: activity change, negative = inhibition [1] -10.6% | activity change, negative = inhibition [2] 7.48% | activity, negative = inhibition [3] -7.04% | Potency [4] > 20.6 µM

CC(=O)C1=C(O)C(=O)N(c2cccc(C(=O)O)c2)C1c1ccc(F)cc1 (stereo not given)
inactive: activity change, negative = inhibition [1] 15.1% | activity change, negative = inhibition [2] 2.04% | activity, negative = inhibition [3] 4.06% | Potency [4] > 20.6 µM

CC1(C)Cc2c(sc3ncn4nc(-c5ccco5)nc4c23)CO1
inactive: activity change, negative = inhibition [1] -5.24% | activity change, negative = inhibition [2] 8.04% | activity, negative = inhibition [3] -2.67% | Potency [4] > 20.6 µM

Cn1cc(C(=O)NCN2CCCCC2)c2ccccc21
inactive: activity change, negative = inhibition [1] -2.91% | activity change, negative = inhibition [2] -0.662% | activity, negative = inhibition [3] 3.15% | Potency [4] > 20.6 µM

Cc1c(O)c(CN2CCCC(C)C2)cc2c3c(c(=O)oc12)CCC3 (stereo not given)
inactive: activity change, negative = inhibition [1] 13.2% | activity change, negative = inhibition [2] -10.5% | activity, negative = inhibition [3] 6.92% | Potency [4] > 20.6 µM

COc1ccc(OC)c(C2C(C(=O)c3ccco3)=C(O)C(=O)N2CCCN2CCOCC2)c1 (stereo not given)
inactive: activity change, negative = inhibition [1] 11.5% | activity change, negative = inhibition [2] 0.311% | activity, negative = inhibition [3] -6.98% | Potency [4] > 20.6 µM

COc1ccccc1-n1c(=O)c2c3c(sc2n2c(SC)nnc12)CCC3
inactive: activity change, negative = inhibition [1] 6.29% | activity change, negative = inhibition [2] -21.2% | activity, negative = inhibition [3] 14.3% | Potency [4] > 20.6 µM

Clc1ccc(-n2ncc3c(N4CCCC4)ncnc32)cc1
inactive: activity change, negative = inhibition [1] 3% | activity change, negative = inhibition [2] 6.28% | activity, negative = inhibition [3] -0.254% | Potency [4] > 20.6 µM

Cc1ccc(N2C(=O)[C@@H]3[C@H](C2=O)C2CCCN2[C@@H]3C(=O)c2ccccc2)cc1 (stereo not given in full)
inactive: activity change, negative = inhibition [1] -15.8% | activity change, negative = inhibition [2] 9.36% | activity, negative = inhibition [3] -3.84% | Potency [4] > 20.6 µM

CN(C)CCCn1c(NC(=O)C2CCCCC2)nc2ccccc21
inactive: activity change, negative = inhibition [1] 1.38% | activity change, negative = inhibition [2] -10.7% | activity, negative = inhibition [3] 6.97% | Potency [4] > 20.6 µM

COc1ccc(C=NCCC2(O)CC(C)N(C)CC2C)cc1 (stereo not given)
inactive: activity change, negative = inhibition [1] -0.876% | activity change, negative = inhibition [2] 9.42% | activity, negative = inhibition [3] 11.9% | Potency [4] > 20.6 µM

Oc1c(C=NCc2ccncc2)sc2ccccc12
inactive: activity change, negative = inhibition [1] -15.7% | activity change, negative = inhibition [2] -6.22% | activity, negative = inhibition [3] -1.25% | Potency [4] > 20.6 µM
